Here are results for 39 compounds from PubChem BioAssay (NCI).

The panel holds about 83,000 compounds, 20% with a hit somewhere; the sample as a whole holds those more often.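 Compound tested at a single concentration for 48 hours in 96-well plates; a percent growth value below 10 was scored as active.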 Values without a mark were called inactive. The source made the active and inactive calls.

The experiment deals with MOLT-4 leukemia. Kind of experiment: NCI-60 one-dose screen, 48 h (100 = growth as untreated, 0 = no growth, -100 = all killed). To be noted: 10 µM unless noted.
For `Cc1cc(C)c(S(=O)(=O)N2CCN(c3cc4c(cc3F)c(=O)c(C(=O)O)cn4C3CC3)CC2)c(C)c1`, the growth is 61%. With `CCn1cc(C(=O)O)c(=O)c2cc(F)c(N3CCN(S(=O)(=O)c4ccc(OC)c(OC)c4)CC3)cc21`, the growth is 78.9%. For `Cc1ccc(S(=O)(=O)OCC(=O)Nc2ccc(C(=O)O)c(O)c2)cc1` the value was 57.1%. As for `O=S(=O)(c1ccccc1)n1ccc(-c2ccc3c(c2)CCO3)n1`, the figure is 85.6%. `Clc1ccc(-c2nc(-c3ccco3)cn3ccnc23)cc1`: the growth is 80%. `CCn1cc(C(=O)O)c(=O)c2cc(F)c(N3CCN(S(=O)(=O)c4cccc5ccccc45)CC3)cc21`: the growth is 8.41% (active). Take `O=P([O-])(O)OP(=O)([O-])O.[NH-][C@H]1CCCC[C@@H]1[NH-].[OH-].[OH-].[Pt+4]`: the growth was 87.8%. As for `O=C(CC(O)c1ccncc1)c1ccccc1` (centres undefined), the growth was 90.9%. As for `O=c1oc2c([nH]c3ccc4ccccc4c32)c2ccccc12`, the figure is 85.2%. As to `Nc1c(C(=O)Nc2ccccc2)sc2nc3c(cc12)CCC3`, the growth is 90.3%.

On to `COc1ccc(C2CC(c3cccs3)=NN2c2ccc(S(=O)(=O)NC(=O)NCc3cccc(OC)c3)cc2)cc1` (centres undefined), for which the growth was 94.7%. Take `COc1cc(NC(=O)CSc2nc3ccc(C)cc3c(=O)n2-c2ccccc2)cc(OC)c1OC`: the growth is 59.2%. For the compound `Cc1ccc(S(=O)(=O)OC2COCOC2C(OS(=O)(=O)c2ccc(C)cc2)C2OCOCC2OS(=O)(=O)c2ccc(C)cc2)cc1` (centres undefined), the growth was 90.1%. `CC(=O)Nc1ccc(S(=O)(=O)N2C(=O)CCC2C(=O)Nc2ccc(Br)cc2)cc1` (centres undefined): the growth was 5.48% (active).

Take `O=C(O)c1ccc(-n2c(=O)c3ccccc3c3ccccc3c2=O)cc1`: the growth was 92.8%. As for `CS(=O)(=O)N(c1cc(-c2ccc3ncnc(Nc4cccc(Cl)c4)c3c2)cnc1Cl)S(C)(=O)=O`, the figure is -10.5% (active). Take `CN(C)c1ncc(-c2ccc(C(F)(F)F)cc2)c(NC2CCCCCC2)n1`: the growth is 76.5%. For the compound `O=S(=O)(NCCNc1cc(-c2cn(-c3ccccc3)nc2-c2ccccc2)ccn1)c1cccc2ccccc12`, the growth was 28.4%. Regarding `CC/C=C\C[C@H](O)C/C=C1/C(=O)C(Cl)=C[C@@H]1C/C=C\CCCC(=O)O`, the growth is 40.5%. For `CC[C@H](C)[C@@H]1NC(=O)[C@H]([C@@H](C)O)NC(=O)C(Cc2ccccc2)NC(=O)[C@@H]2CCCN2C(=O)C(C(C)C)NC(=O)C(Cc2ccccc2)NC(=O)CNC(=O)[C@@H]2CCCN2C1=O` (some centres undefined), the growth is 7.99% (active).

Take `O=C(Nc1cc(C(F)(F)F)cc(C(F)(F)F)c1)Nc1ccc(OCc2nnc(-c3ccc(Cl)cc3)o2)c(F)c1`: the growth is 18%. Take `Oc1ccc(N=Cc2ccccc2)cc1`: the growth was 3.61% (active).

As to `Nc1ccccc1C#C/C=C\C#Cc1cccc(O)c1`, the growth was 27.1%. As for `CCn1cc(C(=O)O)c(=O)c2cc(F)c(N3CCN(S(=O)(=O)c4ccc(Cl)cc4Cl)CC3)cc21`, the figure is 1.8% (active); as for `COc1cc(CNC(=O)CSc2nc3ccccc3c(=O)n2Cc2cc(OC)c(OC)c(OC)c2)cc(OC)c1OC`, 92.7%; as for `COc1cc(CCn2nnc3c(NCCCCO)ncnc32)cc(OC)c1`, 112%. For `C/C(=C\c1csc(C)n1)[C@@H]1C[C@@H]2O[C@]2(C)CCC[C@H](C)[C@H](O)[C@@H](C)C(=O)C(C)(C)[C@@H](O)CC(=O)N1`, the growth was -27.5% (active). As to `COc1ccc(S(=O)(=O)N2CCN(c3cc4c(cc3F)c(=O)c(C(=O)O)cn4C3CC3)CC2)c(OC)c1`, the growth is 69.3%. With `CC[C@]1(O)C[C@@H]2CN(Cc3c([nH]c4ccccc34)[C@@](C(=O)OC)(c3cc4c(cc3OC)N(C)[C@H]3[C@@](O)(C(=O)OC)[C@H](OC(C)=O)[C@]5(CC)[C@@H]6C[C@@H]6CN6CC[C@]43[C@@H]65)C2)C1`, the growth was 1.8% (active). For `COC1=CC(c2ccc[nH]2)=N/C1=C\c1[nH]c(C)c(C(=O)CCCCC(=O)Oc2ccc3c(c2)CCC2C3CC[C@]3(C)[C@@H](O)CC[C@@H]23)c1C` (some centres undefined), the growth was 22.8%. Consider `N#Cc1ncc(-c2ccc(F)c(F)c2F)c(NC2CCCCCC2)n1`, for which the growth was 68.1%. For `O=C(O)c1cn(C2CC2)c2cc(N3CCN(S(=O)(=O)c4ccc(Cl)c(Cl)c4)CC3)c(F)cc2c1=O` the value was 3.44% (active). Take `CCCCCCCCCCCCOB(OCCCCCCCCCCCC)OCCCCCCCCCCCC`: the growth is 95.2%. As for `CNC(C)=O`, the figure is 95%; as for `COc1cc2nc(N3CCC[C@@H](NC4=CC(=O)c5ccccc5C4=O)C3)nc(N)c2cc1OC`, -37.1% (active); as for `COC(=O)[C@H]1[C@H](OC)[C@@H](OC(=O)/C=C/c2ccncc2)CC2CN3CCc4c([nH]c5cc(OC)ccc45)[C@@H]3C[C@@H]21` (some centres undefined), 78.2%. As for `Clc1nc(-c2cccnc2)nc2sc3c(c12)CCCCCC3`, the figure is 90%.

For `O=c1oc2cc(OS(=O)(=O)c3ccc(F)cc3)ccc2c2c1CCCCC2`, the growth was 63.8%.

Turning to `CC(=O)C1CCC(C)=CC1=O` (centres undefined), the growth is 88.3%.
